Inconclusive results are not listed. Calls of active or inactive are those of the source. The call rests on the fitted dose curve; in most records, active means well fitted curve in the direction sought with a large enough effect; inconclusive means small, poorly fitted or top-dose-only effect, or another doubt; inactive means no such curve, though single readings can be large; an effect the other way counts as inactive or inconclusive.
Assays:
[1] = Cell Viability - LYMP2-004 (AID 966); further: nearly all actives have a fitted effect of over 65% in size
Method in brief: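 Acute toxicity is scored as a concentration-dependent drop in intracellular ATP, quantified by luciferase luminescence, in human lymphoblastoid cells exposed to compound for 24 hr. AC50 derives from Hill-equation modelling.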

[2] = Cell Viability - LYMP2-005 (AID 967); further: series mostly up to about 92 µM
Method in brief: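 Human lymphoblastoid LYMP2-005 cells, 2,500 per well in complete medium, rested 5 h at 37C then compound-treated 24 h at 37C. Intracellular ATP read by CellTiter-Glo luminescence after 30 min at room temperature; AC50 from Hill-equation fits of concentration-response data.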

[3] = Cell Viability - LYMP2-009 (AID 968); further: series mostly up to about 92 µM; nearly all actives have a fitted effect of over 55% in size
[4] = Cell Viability - LYMP2-011 (AID 969); further: nearly all actives have a fitted effect of over 60% in size
Method in brief: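 Acute toxicity is scored as a concentration-dependent drop in intracellular ATP of a human lymphoblastoid line after 24 hr treatment. Values are AC50s modeled with the Hill equation.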

[5] = Cell Viability - LYMP2-013 (AID 970); further: series mostly up to about 92 µM; nearly all actives have a fitted effect of over 55% in size
Method in brief: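 Acute toxicity was measured in human lymphoblastoid cells (2500/well) exposed to compound titrations for 24 hr, with ATP luminescence (CellTiter-Glo) as read-out and AC50 fitted by Hill equation.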

[6] = Cell Viability - LYMP2-015 (AID 971); further: nearly all actives have a fitted effect of over 55% in size
Method in brief: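 Acute toxicity was scored as a concentration-dependent drop in intracellular ATP in lymphoblastoid cells after 24 hr compound exposure in complete medium. Detection used CellTiter-Glo luciferase luminescence.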

[7] = Cell Viability - LYMP2-017 (AID 972);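 further: series mostly up to about 92 µM; cells exposed to compound for 24 hours at 37 °C; nearly all actives have a fitted effect of over 55% in size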
Method in brief: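 Steps: plate 2500 lymphoblastoid cells per well; incubate 5 hr at 37 C; add compound across a concentration series and incubate 24 hr at 37 C; add CellTiter-Glo and read luminescence after 30 min at room temperature; fit Hill curves for AC50.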

[8] = Cell Viability - LYMP2-019 (AID 973); further: nearly all actives have a fitted effect of over 55% in size
Method in brief: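 Cells plated at 2500/well and allowed 5 hr at 37 C before compound addition. After 24 hr incubation, CellTiter-Glo reagent was added, plates sat 30 min at room temperature, and luminescence was recorded.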

[9] = Cell Viability - LYMP2-021 (AID 974)
Method in brief: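 Concentration-response cytotoxicity in a human lymphoblastoid line: 24 hr treatment at 37 C in complete culture medium, tetraoctylammonium bromide as positive control, luminescent ATP quantitation as viability measure.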

[10] = Cell Viability - LYMP2-025 (AID 976); further: series mostly up to about 92 µM
Method in brief: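 In qHTS format, LYMP2-025 lymphoblastoid cells in complete culture medium received compound for 24 hr; ATP-based CellTiter-Glo signal gave viability, with AC50 derived by Hill equation.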

[11] = Cell Viability - LYMP2-002 (AID 977);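 further: series mostly up to about 92 µM; compound exposure lasted 24 h at 37 °C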
Method in brief: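 Cytotoxicity is scored as concentration-dependent loss of cellular ATP in a human lymphoblastoid line after 24 hr compound treatment at 37 C. AC50 is obtained by modelling concentration-response data with the Hill equation.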

[12] = Cell Viability - LYMP2-006 (AID 978); further: series mostly up to about 92 µM; nearly all actives have a fitted effect of over 60% in size
Method in brief: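 Human lymphoblastoid cells (LYMP2-006), 2500/well in complete medium, were treated with compound for 24 hr at 37 C. Cellular ATP was read by CellTiter-Glo luminescence after 30 min, and AC50 values came from Hill-equation fits of concentration-response data.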

[13] = Cell Viability - LYMP2-007 (AID 979);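 further: cells exposed to compound for 24 h before reading; nearly all actives have a fitted effect of over 60% in size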
Method in brief: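 Acute toxicity is scored as a concentration-dependent fall in intracellular ATP in human lymphoblastoid cells treated 24 hr at 37 C, measured by luciferase luminescence; Hill-equation modelling yields AC50.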

[14] = Cell Viability - LYMP2-008 (AID 980); further: nearly all actives have a fitted effect of over 60% in size
Method in brief: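 Acute cytotoxicity is scored as concentration-dependent loss of cellular ATP in a human lymphoblastoid line after 24 hr treatment at 37 C. ATP is quantified by luciferase luminescence.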

[15] = Cell Viability - LYMP2-010 (AID 981)
Method in brief: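 Acute toxicity is scored as a concentration-dependent loss of cellular ATP in human lymphoblastoid cells after 24 hr compound exposure in complete medium. Tetraoctylammonium bromide is the positive control.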

[16] = Cell Viability - LYMP2-012 (AID 982)
[17] = Cell Viability - LYMP2-014 (AID 983); further: series mostly up to about 92 µM; nearly all actives have a fitted effect of over 50% in size
Method in brief: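 Decrease in intracellular ATP after 24 hr treatment at 37 C, measured by luciferase luminescence, indicated cytotoxicity. Concentration-response data were fitted with the standard Hill equation to give AC50.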

[18] = Cell Viability - LYMP2-016 (AID 984)
Method in brief: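 Human lymphoblastoid LYMP2-016 cells, 2500 per well, treated with compounds for 24 h at 37 C. Viability read as intracellular ATP by CellTiter-Glo luminescence after 30 min at room temperature; AC50 from Hill fits of concentration-response.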

[19] = Cell Viability - LYMP2-018 (AID 985);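 further: compound exposure lasted 24 hr at 37 °C; nearly all actives have a fitted effect of over 50% in size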
Method in brief: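 Acute cytotoxicity is scored as a concentration-dependent drop in intracellular ATP after 24 hr exposure of the lymphoblastoid line in complete culture medium, measured by luciferase luminescence. Potency is expressed as AC50 from Hill modelling.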

[20] = Cell Viability - LYMP2-023 (AID 975)
Method in brief: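 Concentration-dependent drop in intracellular ATP measures acute cytotoxicity in a human lymphoblastoid line treated for 24 hours in complete culture medium. AC50 values are taken from Hill-equation fits of qHTS data.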

Measured: Potency

C/C=C1\CC2C=CC1C2 (stereo unspecified)
not listed: [20]
inactive: all other assays above

c1ccc2n[nH]nc2c1
not listed: [20]
inactive: all other assays above

CC(=O)Nc1cccc(N)c1
not listed: [10]
inactive: all other assays above

CNC(=O)N(c1ccccc1)c1ccccc1
not listed: [10] | [14] | [20]
inactive: all other assays above

CO[Si](CCCNCCC[Si](OC)(OC)OC)(OC)OC
not listed: [10] | [15]
inactive: all other assays above

CCCCC=O
not listed: [10] | [15]
inactive: all other assays above

N#CCc1ccccc1[N+](=O)[O-]
not listed: [16] | [20]
inactive: all other assays above

COC(=O)CCCC(=O)OC
not listed: [20]
inactive: all other assays above

CCCCCCO
not listed: [9]
inactive: all other assays above

C/C=C(/C)C#N
not listed: [9]
inactive: all other assays above

CC(=O)C1(C)CC2=C(CCCC2(C)C)CC1C (stereo unspecified)
not listed: [10]
inactive: all other assays above

C1COC1
not listed: [10]
inactive: all other assays above

CC1CCCO1 (stereo unspecified)
not listed: [10] | [13] | [20]
inactive: all other assays above

Cc1ccc(CO)cc1
not listed: [11] | [15] | [16] | [20]
inactive: all other assays above

CC(C)(O)C(=O)O
not listed: [10] | [16]
inactive: all other assays above

CCOCCO
not listed: [15] | [20]
inactive: all other assays above

CCNc1ccccc1
not listed: [13] | [16] | [20]
inactive: all other assays above

C=C(C)C(=O)OC
not listed: [10]
inactive: all other assays above

O=[N+]([O-])c1cccc(C(F)(F)F)c1
not listed: [10] | [14] | [15]
inactive: all other assays above

O=C(O)c1c(Cl)cccc1Cl
not listed: [20]
inactive: all other assays above

FC(F)(F)c1ccccc1Cl
not listed: [10]
inactive: all other assays above

Cc1ccc2nc(-c3ccc(N)cc3)sc2c1S(=O)(=O)O
not listed: [15] | [20]
inactive: all other assays above

Cc1ccccc1C#N
not listed: [13] | [20]
inactive: all other assays above

CC(=O)c1ccc([N+](=O)[O-])cc1
not listed: [20]
inactive: all other assays above

CCCCCCCCN
not listed: [10] | [11] | [14] | [15] | [16]
inactive: all other assays above

CCCC(C)CO (stereo unspecified)
not listed: [20]
inactive: all other assays above

Cc1cc(C)c(N)cc1C
not listed: [13] | [14] | [20]
inactive: all other assays above

O=C(Cl)c1c(Cl)cccc1Cl
not listed: [20]
inactive: all other assays above

CN(C)CCCCl
not listed: [13] | [20]
inactive: all other assays above

CC(=O)CC(C)C
not listed: [10] | [11] | [13] | [14]
inactive: all other assays above

C=C(C)C(=O)OCCCCCCCCCC
not listed: [14] | [20]
inactive: all other assays above

ClCCl
not listed: [10] | [20]
inactive: all other assays above

Nc1nc(-c2ccccc2)cs1
not listed: [20]
inactive: all other assays above

Cc1nc2ccc(Cl)cc2[nH]1
not listed: [20]
inactive: all other assays above

Source: PubChem BioAssay (NCATS)
